# In PubChem BioAssay (NCI):
# Compounds without any hit were thinned out: in the full panel of roughly 83,000, 20% have a hit.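 How to read the values: 0–100, growth inhibition (40 = 60% inhibited); 0, no net growth; -100 to 0, cell death (-40 = 40% of starting cells died; -100 = all dead).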 Unmarked numbers belong to inactive results. The source made the active and inactive calls. How the source made its calls: active means growth percent below 10; inactive means the rest.
# Tests used:
# Experiment in all cases: NCI-60 one-dose screen, 48 h (100 = growth as untreated, 0 = no growth, -100 = all killed)
# [1] = system: DU-145 prostate; conditions: 10 µM
# [2] = system: K-562 leukemia; conditions: 10 µM
# [3] = system: MALME-3M melanoma; conditions: 10 µM
# [4] = system: MDA-MB-231 breast; conditions: 10 µM
# [5] = system: RXF 393 renal; conditions: 10 µM
# [6] = system: SF-268 CNS; conditions: 10 µM
# [7] = system: SF-295 CNS; conditions: 10 µM
# [8] = system: SF-539 CNS; conditions: 10 µM
# [9] = system: UACC-257 melanoma; conditions: 10 µM
# [10] = system: M14 melanoma; conditions: 10 µM
# [11] = system: HCT-15 colon; conditions: 10 µM
# [12] = system: HT29 colon; conditions: 10 µM
# [13] = system: SNB-19 CNS; conditions: 10 µM
# [14] = system: U251 CNS; conditions: 10 µM
# [15] = system: PC-3 prostate; conditions: 10 µM
# [16] = system: SK-MEL-5 melanoma; conditions: 10 µM
# [17] = system: UACC-62 melanoma; conditions: 10 µM unless noted
# [18] = system: LOX IMVI melanoma; conditions: 10 µM
# [19] = system: SK-MEL-28 melanoma; conditions: 10 µM
# [20] = system: SNB-75 CNS; conditions: 10 µM
SMILES,growth [1],growth [2],growth [3],growth [4],growth [5],growth [6],growth [7],growth [8],growth [9],growth [10],growth [11],growth [12],growth [13],growth [14],growth [15],growth [16],growth [17],growth [18],growth [19],growth [20]
C#CCSc1nnnn1-c1ccc(Br)c(C)c1,107%,86.3%,112%,98.4%,68.3%,99.2%,103%,89%,83.5%,94.8%,95.4%,89.7%,86.4%,81.8%,99.7%,88.3%,65.6%,97.4%,124%,
CN(C)C(C)(C)CC(C)(C)C,99.5%,96.5%,94.2%,101%,103%,103%,104%,94.1%,117%,105%,100%,119%,105%,107%,,105%,105%,100%,109%,
Cc1cc(N)ccc1-c1ccc(N)cc1C,110%,106%,120%,106%,108%,103%,99.2%,93.8%,80.7%,94.7%,97.6%,102%,107%,110%,73.8%,99.7%,104%,88.2%,,
CCNCCCCNCCCCNCCCCNCCCCNCC,82.1%,61%,-12.6% (active),109%,81.7%,138%,62.3%,122%,30.7%,66.9%,99.1%,72.1%,81.1%,95.5%,84.6%,73.8%,72.8%,75.3%,,
CC1(C)Nc2cccc3c(N=Nc4ccc(N=Nc5ccccc5)c5ccccc45)ccc(c23)N1,120%,123%,132%,66.9%,124%,106%,100%,94.5%,95.9%,91.6%,77.5%,,124%,110%,89.6%,92.9%,79.2%,77.6%,116%,73%
O=C(O)c1cc([N+](=O)[O-])ccc1Cl,121%,97.7%,131%,101%,112%,114%,101%,105%,99.5%,114%,100%,84.3%,99.4%,106%,88.8%,100%,95.6%,99.5%,,
O=c1cc2oc3cc(O)c(O)cc3c(-c3ccccc3O)c-2cc1O,86%,54.1%,105%,81.9%,60.1%,-1.76% (active),101%,52.3%,130%,77.1%,91.7%,,72.5%,58.4%,73.9%,74.2%,80.5%,64.8%,81.6%,62.9%
c1ncc2[nH]cnc2n1,96.6%,102%,126%,111%,112%,104%,116%,98.3%,87.1%,97.9%,87.2%,92.3%,102%,103%,86.3%,97.1%,91.9%,103%,100%,
COc1cc2cc(OC(C)=O)c3cc4c(cc3c2c(OC)c1OC)OCO4,98.8%,107%,98.4%,108%,94.6%,97.9%,93%,103%,105%,96.5%,99.7%,101%,105%,103%,94.7%,99.5%,103%,94.9%,105%,
NC(=S)CN1CCOCC1,107%,97.7%,110%,106%,115%,102%,131%,111%,117%,120%,107%,100%,104%,102%,91.9%,106%,99%,104%,106%,
CCOC(=O)C(=O)C=P(c1ccccc1)(c1ccccc1)c1ccccc1,103%,107%,102%,99.2%,106%,97.9%,97.8%,103%,111%,109%,102%,106%,109%,107%,96.4%,102%,107%,92.8%,110%,
O=c1cc(-c2ccccc2)oc2c1ccc1ccccc12,102%,102%,146%,88.4%,90.8%,101%,98%,81.2%,97.3%,98.9%,97.7%,,75.5%,83.8%,84%,79.6%,85.6%,89.3%,99.3%,71.4%
CCOC(=O)c1[nH]c(C)c(C(=O)O)c1C,114%,102%,122%,107%,115%,105%,122%,105%,111%,124%,109%,105%,109%,107%,88.9%,108%,107%,106%,,
CCOC(=O)/C(=C/c1ccc(OC)cc1)N(CC)CC,102%,102%,108%,107%,107%,100%,101%,108%,103%,107%,112%,109%,103%,99.1%,95.4%,99.7%,102%,97.7%,112%,
O=C(Nc1cc(-c2ccccc2)[nH]n1)c1ccc(Cl)cc1,77.6%,61.1%,92.6%,114%,32.4%,74.2%,71.2%,66.2%,77.9%,64.4%,61.4%,67.2%,65.2%,70.2%,75.9%,87.6%,79.7%,89.5%,117%,
CC1(c2ccccc2)NC(=O)NC1=O (configuration not stated),125%,103%,113%,111%,110%,106%,119%,117%,84.5%,121%,110%,110%,103%,113%,98.6%,108%,100%,,113%,
N=c1c(C(=O)OCc2ccccc2)ncc(CCl)n1O,102%,109%,113%,95.8%,94.9%,94.9%,124%,104%,81.8%,94.1%,99.7%,,95.6%,71.4%,95.9%,96.9%,91.1%,42.2%,98.1%,83.6%
